Experimental data as given in PubChem BioAssay (NCATS).
Records with an inconclusive call do not appear. Activity calls are given as the source filed them. Unless noted, the rule behind the calls is not given here.

Key:
[1] = qHTS profiling for inhibitors of Plasmodium falciparum (3D7) proliferation (AID 743322);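 note: infected erythrocytes exposed to compound for 72 h before lysis; 100% = DMSO vehicle wells and 0% = 0.29 µM artemisinin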; settings: P. falciparum 3D7 proliferation; at 28.7 µM (top of the series)
Method in brief: (§1)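 Erythrocytes infected with P. falciparum (0.3% parasitemia, 2.5% hematocrit) incubated with compounds 72 h at 37 C, 5% CO2. Lysis with saponin/Triton buffer containing SYBR Green I, overnight at room temperature in the dark; DNA fluorescence (485/535 nm) normalised to 0.29 uM artemisinin and DMSO.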

[2] = qHTS profiling for inhibitors of Plasmodium falciparum (DD2) proliferation (AID 743323); settings: lower = more inhibition; at 28.7 µM (top of the series)
Method in brief: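 SYBR Green fluorescence (ex 485, em 535 nm) of lysed cultures gives parasite DNA content; wells normalized to artemisinin (0.29 uM) and DMSO controls. Infected red cells: 0.3% parasitemia, 2.5% hematocrit, 72 h, 37 C.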

[3] = qHTS profiling for inhibitors of Plasmodium falciparum (HB3) proliferation (AID 743324; active = well fitted curve in the direction sought with a large enough effect; an effect the other way counts as inactive or inconclusive;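 note: 100% = DMSO vehicle wells and 0% = artemisinin-treated control wells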); settings: Plasmodium falciparum HB3 blood-stage proliferation; at 28.7 µM (top of the series)
Method in brief: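 P. falciparum HB3 grown in erythrocytes (0.3% parasitemia, 2.5% hematocrit final) with compound for 72 h at 37 C, 5% CO2. Parasite DNA detected by SYBR Green after saponin/triton lysis overnight; normalized to 0.29 uM artemisinin and DMSO.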

[4] = qHTS profiling of the MIPE4 collection as inhibitors of Plasmodium falciparum (3D7) proliferation (AID 743344);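 note: scaled between DMSO vehicle wells and 0.29 µM artemisinin as full inhibition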; settings: P. falciparum 3D7 in erythrocytes, SYBR Green DNA fluorescence, 72 h; at 28.5 µM (top of the series) unless noted
Method in brief: as §1

[5] = qHTS profiling of the MIPE4 collection as inhibitors of Plasmodium falciparum (DD2) proliferation (AID 743345); settings: P. falciparum Dd2 in erythrocytes, SYBR Green DNA, 72 h; at 28.5 µM (top of the series) unless noted
Method in brief: as §1

[6] = qHTS profiling of the MIPE4 collection as inhibitors of Plasmodium falciparum (DD2) proliferation (Rep 2) (AID 743346); settings: P. falciparum Dd2 in erythrocytes, SYBR Green DNA, 72 h; at 28.5 µM (top of the series) unless noted
Method in brief: as §1

[7] = qHTS profiling of the MIPE4 collection as inhibitors of Plasmodium falciparum (HB3) proliferation (AID 743347);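 note: plate controls were DMSO vehicle wells for no effect and artemisinin wells for full effect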; settings: P. falciparum HB3 in erythrocytes, SYBR Green DNA, 72 h; at 28.5 µM (top of the series) unless noted
Method in brief: as §1

[8] = High-throughput drug toxicity screening in the BPDCN cell line Gen2.2 (AID 1224824); settings: Gen2.2 BPDCN cells; at 45.8 µM (top of the series) unless noted;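 note: cells exposed to compounds for 48 h before reading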
Method in brief: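 Gen2.2 cells, 500 per well in phenol red-free RPMI with 10% FBS, exposed to compounds 48 h at 37 C, 5% CO2; viability by CellTiter-Glo luminescence. Percent activity scaled to DMSO (100%) and 9.2 uM bortezomib final (0%).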

[9] = qHTS assay for measurement of the activity of small molecule inhibitors on Zika virus induced Caspase-3 activity in human iPSC derived neural progenitor cells (hNPCs) (AID 1224857; active = well fitted curve in the direction sought with a large enough effect; an effect the other way counts as inactive or inconclusive; note: nearly all actives have a fitted effect of over 65% in size; note: potency is the fitted concentration of half-maximal effect)
Method in brief: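 Values are percent inhibition of virus-induced caspase-3/7 signal, scaled between uninfected cells and ZIKV-infected cells. Infection used 2 FFU/cell for 6 h after 1 h compound exposure.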

[10] = High-throughput drug toxicity screening in the BPDCN cell line Cal-1 (AID 1224825); settings: Cal-1 BPDCN cell viability, qHTS; at 45.8 µM (top of the series) unless noted
Method in brief: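 Exponentially growing Cal-1 cells, 500 per well in phenol red-free RPMI with 10% FBS, were exposed to compounds for 48 h at 37 °C, 5% CO2. Viability was read by CellTiter-Glo luminescence and normalised to DMSO (100%) and 9.2 uM bortezomib (0%).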

CCCCc1nc2cc(C=CC(=O)NO)ccc2n1CCN(CC)CC
remaining parasite growth % (stronger effect = lower value) [1]: -0.311%
activity, percent of control [2]: -0.413%
remaining proliferation (% of control), lower = more inhibition [3]: -0.411%
parasite growth, % of DMSO control [4]: 4.71%
parasite growth remaining, % of DMSO control (lower = more inhibition) [5]: 7.36%
parasite growth, % of control (lower = inhibition) [6]: 7.61%
growth, % of control [7]: 4.84%
cell viability, % of control (lower = more cytotoxic) [8]: 53.2%
Potency [9]: inactive

CS(=O)(=O)c1ccc(-c2cnc(N)c(C(=O)Nc3ccccc3)n2)cc1
parasite growth remaining, % of DMSO control (lower = more inhibition) [5]: 9.88%
parasite growth, % of control (lower = inhibition) [6]: 7.67%
cell viability, % of control (lower = more cytotoxic) [8]: 99.6%
viability (% of control) [10]: 41.5%
Potency [9]: inactive

CNC(=O)c1nn(C)c2c1C(C)(C)Cc1cnc(Nc3ccc(N4CCN(C)CC4)cc3)nc1-2
parasite growth remaining, % of DMSO control (lower = more inhibition) [5]: 11.1%
parasite growth, % of control (lower = inhibition) [6]: 6.77%
cell viability, % of control (lower = more cytotoxic) [8]: 3.63%
viability (% of control) [10]: 3.8%
Potency [9]: inactive

CN(C1CCc2c(c3ccccc3n2CC(=O)O)C1)S(=O)(=O)c1ccc(F)cc1 (configuration not stated)
parasite growth remaining, % of DMSO control (lower = more inhibition) [5]: 93.1%
parasite growth, % of control (lower = inhibition) [6]: 19%
growth, % of control [7]: 19.9%
cell viability, % of control (lower = more cytotoxic) [8]: 243%
viability (% of control) [10]: 39.5%
Potency [9]: inactive

COC(=O)Nc1nc2ccc(C(=O)c3ccc(F)cc3)cc2[nH]1
parasite growth, % of DMSO control [4]: 66.2%
parasite growth remaining, % of DMSO control (lower = more inhibition) [5]: 96.2%
parasite growth, % of control (lower = inhibition) [6]: 69.2%
growth, % of control [7]: 61.7%
cell viability, % of control (lower = more cytotoxic) [8]: 78.4%
viability (% of control) [10]: 25%
Potency [9]: inactive

CCNC(=O)Nc1ccc2ncc(Nc3ccc(C)cc3)nc2n1
parasite growth, % of DMSO control [4]: 19.5%
parasite growth remaining, % of DMSO control (lower = more inhibition) [5]: 71.6%
parasite growth, % of control (lower = inhibition) [6]: 33%
growth, % of control [7]: 16.3%
cell viability, % of control (lower = more cytotoxic) [8]: 50.5%
viability (% of control) [10]: 19.7%
Potency [9]: inactive

NCC(=O)Nc1ccc(-n2nc(C(F)(F)F)cc2-c2ccc3c(ccc4ccccc43)c2)cc1
parasite growth remaining, % of DMSO control (lower = more inhibition) [5]: 8.46%
parasite growth, % of control (lower = inhibition) [6]: 12.2%
growth, % of control [7]: 4.19%
cell viability, % of control (lower = more cytotoxic) [8]: 1.18%
viability (% of control) [10]: 0.933%
Potency [9]: inactive

O=C(C=Cc1cccnc1)NCCCCC1CCN(C(=O)c2ccccc2)CC1
remaining parasite growth % (stronger effect = lower value) [1]: 81.9%
activity, percent of control [2]: 85.9%
remaining proliferation (% of control), lower = more inhibition [3]: 46.3%
parasite growth, % of DMSO control [4]: 50.2%
parasite growth remaining, % of DMSO control (lower = more inhibition) [5]: 93.7%
parasite growth, % of control (lower = inhibition) [6]: 51%
growth, % of control [7]: 42%
cell viability, % of control (lower = more cytotoxic) [8]: 48%
Potency [9]: inactive

CC(=O)Nc1nc(C)c(-c2ccc(Cl)c(S(=O)(=O)NCCO)c2)s1
parasite growth, % of DMSO control [4]: 4.79%
parasite growth remaining, % of DMSO control (lower = more inhibition) [5]: 7.49%
parasite growth, % of control (lower = inhibition) [6]: 10%
growth, % of control [7]: 2.77%
cell viability, % of control (lower = more cytotoxic) [8]: 17.8%
viability (% of control) [10]: 18.7%
Potency [9]: inactive

Nc1ccn([C@@H]2O[C@H](CO)[C@H](O)C2(F)F)c(=O)n1
parasite growth, % of DMSO control [4]: 19.5%
parasite growth remaining, % of DMSO control (lower = more inhibition) [5]: 10.3%
parasite growth, % of control (lower = inhibition) [6]: 8.03%
growth, % of control [7]: 42.2%
cell viability, % of control (lower = more cytotoxic) [8]: 144%
viability (% of control) [10]: 11.1%
Potency [9]: inactive

Cc1c(C)n(Cc2ccc(-c3ccccc3C(=O)O)cc2)c2ccc(C(=O)N[C@@H](C)c3ccc([N+](=O)[O-])cc3)cc12
parasite growth, % of DMSO control [4]: 25.4%
parasite growth remaining, % of DMSO control (lower = more inhibition) [5]: 30.3%
parasite growth, % of control (lower = inhibition) [6]: 20.8%
growth, % of control [7]: 7.19%
cell viability, % of control (lower = more cytotoxic) [8]: 21.6%
viability (% of control) [10]: 8.82%
Potency [9]: inactive

C1=CCOCc2cc(ccc2OCCN2CCCC2)Nc2nccc(n2)-c2cccc(c2)OCC1
parasite growth remaining, % of DMSO control (lower = more inhibition) [5]: 5.48%
parasite growth, % of control (lower = inhibition) [6]: 15.5%
growth, % of control [7]: 5.8%
cell viability, % of control (lower = more cytotoxic) [8]: 8.21%
viability (% of control) [10]: 5.28%
Potency [9]: inactive

Cc1ccc(NC(=O)C2(c3ccc4c(c3)OC(F)(F)O4)CC2)nc1-c1cccc(C(=O)O)c1
parasite growth, % of DMSO control [4]: 7.25%
parasite growth remaining, % of DMSO control (lower = more inhibition) [5]: 6.69%
parasite growth, % of control (lower = inhibition) [6]: 7.61%
cell viability, % of control (lower = more cytotoxic) [8]: 8.23%
Potency [9]: inactive

O=c1c2ccccc2nc2n1CCc1c-2[nH]c2ccccc12
parasite growth, % of DMSO control [4]: 85.9%
parasite growth remaining, % of DMSO control (lower = more inhibition) [5]: 88.1%
parasite growth, % of control (lower = inhibition) [6]: 167%
growth, % of control [7]: 85.6%
cell viability, % of control (lower = more cytotoxic) [8]: 35%
Potency [9]: 13.2 µM (active)

CC(C)Nc1cc(C(F)(F)F)cc2nc(NC(=O)c3cccnc3)nn12
parasite growth, % of DMSO control [4]: 78.6%
parasite growth remaining, % of DMSO control (lower = more inhibition) [5]: 97.3%
parasite growth, % of control (lower = inhibition) [6]: 92.3%
growth, % of control [7]: 93.5%
cell viability, % of control (lower = more cytotoxic) [8]: 80.4%
Potency [9]: inactive

CC=C1NC(=O)[C@H]2CSSCCC=C[C@H](CC(=O)N[C@H](C(C)C)C(=O)N2)OC(=O)[C@H](C(C)C)NC1=O
remaining parasite growth % (stronger effect = lower value) [1]: 95.6%
activity, percent of control [2]: 92.5%
remaining proliferation (% of control), lower = more inhibition [3]: 98.4%
parasite growth, % of DMSO control [4]: 5.8%
parasite growth remaining, % of DMSO control (lower = more inhibition) [5]: 8.63%
parasite growth, % of control (lower = inhibition) [6]: 12.2%
growth, % of control [7]: 8.43%
cell viability, % of control (lower = more cytotoxic) [8]: 5.71%
Potency [9]: inactive

COc1cc(C(=O)N2CCC(N3CCN(C)CC3)CC2)ccc1Nc1ncc2c(n1)N(C)c1ccccc1C(=O)N2C
parasite growth remaining, % of DMSO control (lower = more inhibition) [5]: 7.18%
parasite growth, % of control (lower = inhibition) [6]: 19.7%
growth, % of control [7]: 5.31%
cell viability, % of control (lower = more cytotoxic) [8]: 2.17%
Potency [9]: inactive

O=C(O)CCCc1c[nH]c2ccccc12
parasite growth, % of DMSO control [4]: 102%
parasite growth remaining, % of DMSO control (lower = more inhibition) [5]: 20.4%
parasite growth, % of control (lower = inhibition) [6]: 142%
growth, % of control [7]: 102%
cell viability, % of control (lower = more cytotoxic) [8]: 90.6%
Potency [9]: inactive

CN(C)CC(C)(C)CNc1nn2c(-c3ccccc3)nnc2cc1C1CCC1
parasite growth, % of DMSO control [4]: 20%
parasite growth remaining, % of DMSO control (lower = more inhibition) [5]: 21.9%
parasite growth, % of control (lower = inhibition) [6]: 40.5%
growth, % of control [7]: 48.8%
cell viability, % of control (lower = more cytotoxic) [8]: 13.9%
Potency [9]: inactive

Nc1ccccc1NC(=O)c1ccc(CNC(=O)OCc2cccnc2)cc1
remaining parasite growth % (stronger effect = lower value) [1]: 99.2%
activity, percent of control [2]: 92.8%
parasite growth, % of DMSO control [4]: 25.3%
parasite growth remaining, % of DMSO control (lower = more inhibition) [5]: 31.3%
parasite growth, % of control (lower = inhibition) [6]: 25.4%
growth, % of control [7]: 7.7%
cell viability, % of control (lower = more cytotoxic) [8]: 2.59%
Potency [9]: inactive

CN(c1ncccc1CNc1nc(Nc2ccc3c(c2)CC(=O)N3)ncc1C(F)(F)F)S(C)(=O)=O
remaining parasite growth % (stronger effect = lower value) [1]: 12.7%
activity, percent of control [2]: 9.35%
remaining proliferation (% of control), lower = more inhibition [3]: 5.89%
parasite growth, % of DMSO control [4]: 12.5%
parasite growth remaining, % of DMSO control (lower = more inhibition) [5]: 14.1%
parasite growth, % of control (lower = inhibition) [6]: 30.9%
viability (% of control) [10]: 4.76%
Potency [9]: inactive

O=C(O)C1(Cc2cccc(Nc3nccs3)n2)CCC(Oc2cccc(Cl)c2F)CC1 (configuration not stated)
parasite growth, % of DMSO control [4]: 63.9%
parasite growth remaining, % of DMSO control (lower = more inhibition) [5]: 98.3%
parasite growth, % of control (lower = inhibition) [6]: 59.5%
growth, % of control [7]: 92%
cell viability, % of control (lower = more cytotoxic) [8]: 88.8%
Potency [9]: inactive

Nc1ncnc2c1c(-c1cccc(OCc3ccccc3)c1)cn2C1CC(CN2CCCC2)C1 (configuration not stated)
parasite growth, % of DMSO control [4]: 5.35%
parasite growth remaining, % of DMSO control (lower = more inhibition) [5]: 7.32%
parasite growth, % of control (lower = inhibition) [6]: 9.07%
growth, % of control [7]: 8.63%
cell viability, % of control (lower = more cytotoxic) [8]: 5.16%
Potency [9]: inactive
